Screening data: PubChem, National Center for Advancing Translational Sciences (NCATS)
PKM2 act – activators of human pyruvate kinase M2; purified PKM2, Kinase-Glo ATP luminescence, activation; response scale: 0% is enzyme alone, no compound; actives 0.34% (n = 260,000); P14618; Potency, µM (top dose mostly 57.5 µM), inactives show top-dose activation, hits mostly activators; also: potency is read from the fitted curve at half-maximal effect; % is scaled to controls: 0 for no effect and ±100 for the full control effect; nearly all actives have a fitted effect of over 55% in size
Target sequence (P14618 whole entry, looked up): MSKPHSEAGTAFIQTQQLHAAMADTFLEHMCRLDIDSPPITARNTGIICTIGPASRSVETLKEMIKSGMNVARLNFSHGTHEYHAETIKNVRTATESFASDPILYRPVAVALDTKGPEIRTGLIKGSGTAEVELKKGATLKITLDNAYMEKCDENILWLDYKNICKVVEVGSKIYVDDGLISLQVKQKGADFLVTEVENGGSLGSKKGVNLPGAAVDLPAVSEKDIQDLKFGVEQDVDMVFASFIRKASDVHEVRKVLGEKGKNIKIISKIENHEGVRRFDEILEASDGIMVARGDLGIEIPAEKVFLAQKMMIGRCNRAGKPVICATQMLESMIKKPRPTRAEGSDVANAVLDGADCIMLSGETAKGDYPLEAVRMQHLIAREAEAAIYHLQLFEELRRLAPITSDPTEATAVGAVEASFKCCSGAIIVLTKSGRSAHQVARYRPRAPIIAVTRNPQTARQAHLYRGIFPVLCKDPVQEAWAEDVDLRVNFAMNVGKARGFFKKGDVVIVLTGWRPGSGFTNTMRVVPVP
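Purified hPK-M2 (>95%) run at intermediate activity with 0.1 mM ADP and 0.5 mM PEP in 50 mM imidazole pH 7.2, KCl, MgCl2; 1 h room temperature. ATP formed read by Kinase-Glo luminescence; normalized to uninhibited and no-enzyme controls.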
TRPML1 ag – human mucolipin-1 channel agonism; Q9GZU1; TRPML1-expressing cells, Ca2+ dye fluorescence, FDSS; activation, % (concentration not given with the values); actives 0.12% (n = 410,000); in the data active = activation above about 50%; inconclusive = mostly about 30% to 49%; also: 0% is about no effect
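Cells: TRPML1-DL, 1X Tet inducer, ~16 h at 37 degrees C/5% CO2. Dye: ABD Ca8 no-wash + quencher, 45-90 min RT. Read: 10 s baseline, compound add, 110 s agonist phase; 54-4 EC80 (4uM final), 110 s antagonist phase.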
TRPML1 inh – blocks the human TRPML1 channel; Q9GZU1; TRPML1-inducible cells, Ca2+ dye fluorescence, FDSS; stronger effect = lower value; inhibition of EC80 agonist-evoked calcium signal; activity change, negative = inhibition, % (no concentration beside the values); actives 0.02% (n = 390,000); in the data active = activity change below about -50%; inconclusive = between about -30% and that limit;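 also: stimulus is agonist 54-4 at its EC80 concentration; % is scaled to controls: 0 for no effect and ±100 for the full control effect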
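Calcium fluorescence in TRPML1-DL cells induced overnight with Tet: a 110 s read after compound pin addition, then a 110 s antagonist read after challenge with 54-4 at 4 uM final (EC80).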
PTAP TSG101 blk – blocks PTAP/TSG101 interaction to inhibit HIV-1 budding | Q99816 | Fluorescence polarization, FITC-PTAP peptide / Tsg101 binding | AID 493005 | 340,000 tested, under 10 active | Potency, µM (top dose mostly 115 µM), for inactives: top-dose activity change, negative = inhibition, actives largely listed as inhibitors; active = well fitted inhibition curve with a large enough effect in the main read-out, with a control signal flat, not every such curve was filed as active; inconclusive = small, poorly fitted or top-dose-only effect, or effect the other way, or a change in a side signal; inactive = no such curve, though single readings can be large or run the other way; also: potency is read from the fitted curve at half-maximal effect; % of control where 0% means no effect
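Fluorescence polarization binding of Tsg101 binding domain (10 uM final) to FITC-labeled PTAP peptide (50 nM final) in HEPES pH 7.5 buffer with NaCl, Tween 20, EDTA, TCEP. Compounds added before peptide; binding 20 min at RT.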
IL-2 act – IL-2 activation | IL-2 activation reporter assay, cell-based qHTS; stimulated with anti-CD3/CD4/CD28 beads; in transgenic mouse T cells | activation, % (series mostly up to about 46 µM) | actives 0.065% (n = 360,000); in the data active = activation above about 50%; inconclusive = mostly about 30% to 49%; also: 0% is about no effect
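Unstimulated transgenic mouse T cells, 750 per well, received compound and, after 60 minutes, anti-CD3/anti-CD4 bead plus anti-CD28 stimulation. EGFP and DsRed were quantified after 18 hours.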
BRCA1 expr act – BRCA1 expression activation. actives 1.1% (n = 380,000). MCF7-BRCA1-FFLuc reporter, luminescence, 48 h; response scale: scaled: vehicle 0%, 10 µM genistein 100%. Potency, µM (doses to about 46.1 µM), for inactives: at the top dose activation, most hits filed as activators; also: potency is read from the fitted curve at half-maximal effect; nearly all actives have a fitted effect of over 80% in size
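MCF7-BRCA1-FFLuc cells, 2000/well in phenol-red-free MEM, attached 2 h then treated 48 h at 37 C. Luciferase luminescence read 15 min after reagent; normalized to genistein maximum activation (10microM) and DMSO, concentration-response fitted.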
Numbers without * were called inactive; ? = inconclusive; / = no result shown. Compounds with a hit are over-represented: about 1.3% of the library has one in this group of screens. Unless noted, calls follow the shape of the dose curve; as a rule, active = well fitted activation curve with a large enough effect; inconclusive = small, poorly fitted or top-dose-only effect; inactive = no such curve, though single readings can be large or run the other way.

SMILES	PKM2 act	TRPML1 ag	TRPML1 inh	PTAP TSG101 blk	IL-2 act	BRCA1 expr act
COc1ccc(C[C@@H]2C(=O)N[C@H](C)C(=O)N(C)[C@@H]3Cc4ccc(cc4)Oc4cc(ccc4O)C[C@H](C(=O)N[C@@H](C)C(=O)N[C@H](C)C(=O)N2C)N(C)C3=O)cc1	/	0	/	/	/	18%
COC(=O)c1ccc(NC(=O)c2cccc(OC)c2)cc1	-63%	0	5	-5%	-3	2.5µM*
Cc1cc(C)n(-c2nc3ccccc3nc2N2CCN(S(=O)(=O)c3ccc(F)c(C)c3)CC2)n1	10µM*	-1	-2	-14%	-1	-9%
Clc1cccc2sc(N3CCOCC3)nc12	/	2	11	-3%	5	16µM*
CCN(CC)C(=O)c1c(NC(=O)c2ccccc2F)sc2c1CCC(C(C)(C)C)C2 (stereo not given)	/	0	-6	/	/	/
Nc1nc(-c2ccccc2)c(-c2ccccc2)n1N	/	/	/	0%	1	10%
O=C(NCc1nnc2c(C(F)(F)F)cc(Cl)cn12)C1CCCC1	1%	0	-3	-2%	-1	-1%
Cc1cccc(NC(=O)CSc2nnc(-c3n[nH]c4ccccc34)o2)c1	14%	0	7	1%	2	13µM*
CC1CCc2onc(C(=O)N3CCN(c4ccc(F)cc4)CC3)c2C1 (stereo not given)	/	2	-13	/	/	/
Cc1cc(C)cc(NC(=O)c2sc3nc(C)cc(C)c3c2N)c1	1%	1	27	-6%	0	4µM*
CC1CCN(C(=O)CSc2nc3ccccc3[nH]2)CC1	4%	1	8	-6%	-1	3.5µM*
CC(C)CCn1c(Oc2ccccc2F)nc2c1c(=O)n(C)c(=O)n2C	/	1	31	/	/	/
Cc1cc(C(=O)CSc2ncccn2)c(C)n1Cc1ccco1	?	-1	8	-7%	-1	?
CC(C)Cc1nn2c(=O)cc(COC(=O)c3ccc(NC(=O)c4cccs4)cc3)nc2s1	/	2	-68*	/	/	/
CCOC(=O)c1noc2ncn(CC(=O)Nc3ccccc3OC)c(=O)c12	/	1	-10	/	/	1%
COc1ccc(CNc2nc(-c3ccccc3)nn2C(=O)c2ccc([N+](=O)[O-])cc2)cc1	9%	-1	-14	-1%	-1	11µM*
COc1ccc(-c2noc(-c3cccc(OC)c3OC)n2)cc1	/	4	16	/	/	/
CC(CCC(C)[n+]1cccc(C#N)c1)[n+]1cccc(C#N)c1 (stereo not given)	/	0	/	/	/	1%
CCOC(=O)c1ccc(/[N+]([O-])=C/c2ccccc2)cc1	/	0	9	0%	-4	?
N#CC(C#N)=C1C=C2C=C(N3CCOCC3)CCC2CC1 (stereo not given)	2%	123*	-7	?	19	-5%
Cc1cccc(OCC(=O)Nc2cc(-c3nc4cc(Cl)ccc4o3)ccc2C)c1	/	0	/	/	/	6%
Cc1c(Cl)cccc1N1CC(C)(C)C1=O	-2%	52*	-17	-5%	1	0%
COc1ccc(CCNC(=O)Cn2cc(S(=O)(=O)Cc3cccc(Cl)c3)c3ccccc32)cc1OC	/	2	24	/	/	/
Cc1ccc(-c2noc(CNC(=O)COc3cc(C)c(Br)c(C)c3)n2)cc1	/	0	29	/	/	/
COc1cccc(C=NNc2ccc([N+](=O)[O-])cn2)c1OC	/	0	0	2%	0	42%
O=S(=O)(NCC1(N2CCOCC2)CCCCC1)c1ccc(Cl)cc1C(F)(F)F	0%	81*	-12	0%	0	-23%
N#Cc1ccccc1Oc1ccc(S(=O)(=O)N2CCCCC2)cn1	/	-1	5	-1%	-2	10µM*
CCc1cc2c(=O)n(-c3ccccc3)cnc2s1	-2%	9	-13	0%	1	18µM*
Cn1ncc(Cl)c1C(=O)N1CCN(c2ccccc2)CC1	-1%	0	21	-5%	-1	5%
